# In article PMC7862700, “An all-to-all approach to the identification of sequence-specific readers for epigenetic DNA modifications on cytosine”:
# How the values were obtained:
# Experiment in all cases: DAPPL (digital affinity profiling via proximity ligation, sequencing); 10 mM Tris-HCl pH 7.5, 50 mM NaCl, 1 mM DTT, 4% glycerol, room temperature, 30 min; GST-TFs on glutathione beads, 16-mer random dsDNA library, 0.1% formaldehyde crosslink after washing; high values mean tight binding
# FLI1 = molecular target: T1, FLI1 (Homo sapiens, UniProt Q01543 1-452); details: protein: recombinant; tags: N-terminal GST; dsDNA, one strand shown
# T1 sequence: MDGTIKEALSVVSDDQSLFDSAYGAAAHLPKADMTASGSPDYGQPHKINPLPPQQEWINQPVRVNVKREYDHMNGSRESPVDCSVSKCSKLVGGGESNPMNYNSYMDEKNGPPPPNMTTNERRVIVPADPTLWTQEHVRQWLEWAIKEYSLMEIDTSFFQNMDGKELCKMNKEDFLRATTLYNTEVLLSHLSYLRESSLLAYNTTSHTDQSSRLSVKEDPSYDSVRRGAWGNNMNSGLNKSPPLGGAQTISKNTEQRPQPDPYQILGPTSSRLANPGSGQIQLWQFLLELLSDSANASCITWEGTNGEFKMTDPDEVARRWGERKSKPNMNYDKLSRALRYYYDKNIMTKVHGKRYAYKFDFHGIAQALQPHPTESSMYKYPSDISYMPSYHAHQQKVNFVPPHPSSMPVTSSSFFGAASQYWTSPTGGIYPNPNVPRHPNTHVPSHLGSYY
# Method in brief: (§1)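 The binding signal reported is, for every hexamer, its read frequency for a factor over its read frequency for the tag-only sample. Reads came from pools of yeast-expressed, GST-fused human transcription factors on glutathione beads, barcoded with DNA and mixed with that sample, which were incubated with 200 nmole of a random double-stranded 16-mer DNA library in Tris/NaCl/DTT/glycerol buffer at room temperature for 30 min. After washing, the pools were crosslinked with 0.1% formaldehyde, proximity-ligated with BsaI/T4 ligase for 1 h at 37 °C, PCR-amplified and sequenced on an Illumina NextSeq500.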
# ELK1 = molecular target: T2, ELK1 (Homo sapiens, UniProt P19419 1-428); details: protein: recombinant; tags: N-terminal GST; dsDNA, one strand shown
# T2 sequence: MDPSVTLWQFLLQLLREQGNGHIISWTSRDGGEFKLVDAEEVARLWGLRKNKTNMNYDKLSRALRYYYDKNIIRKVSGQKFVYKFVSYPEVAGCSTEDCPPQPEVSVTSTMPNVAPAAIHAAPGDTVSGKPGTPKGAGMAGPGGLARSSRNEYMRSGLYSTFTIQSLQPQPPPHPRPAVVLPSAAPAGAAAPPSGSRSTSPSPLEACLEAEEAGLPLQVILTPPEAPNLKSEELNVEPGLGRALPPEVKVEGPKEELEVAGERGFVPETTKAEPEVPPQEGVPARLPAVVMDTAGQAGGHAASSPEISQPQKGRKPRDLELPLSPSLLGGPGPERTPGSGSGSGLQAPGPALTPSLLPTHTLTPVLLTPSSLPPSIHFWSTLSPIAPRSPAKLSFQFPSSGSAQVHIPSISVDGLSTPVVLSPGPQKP
# Method in brief: as §1
# GABPA = molecular target: T3, GABPA (Homo sapiens, UniProt Q06546 1-454); details: protein: recombinant; tags: N-terminal GST; dsDNA, one strand shown
# T3 sequence: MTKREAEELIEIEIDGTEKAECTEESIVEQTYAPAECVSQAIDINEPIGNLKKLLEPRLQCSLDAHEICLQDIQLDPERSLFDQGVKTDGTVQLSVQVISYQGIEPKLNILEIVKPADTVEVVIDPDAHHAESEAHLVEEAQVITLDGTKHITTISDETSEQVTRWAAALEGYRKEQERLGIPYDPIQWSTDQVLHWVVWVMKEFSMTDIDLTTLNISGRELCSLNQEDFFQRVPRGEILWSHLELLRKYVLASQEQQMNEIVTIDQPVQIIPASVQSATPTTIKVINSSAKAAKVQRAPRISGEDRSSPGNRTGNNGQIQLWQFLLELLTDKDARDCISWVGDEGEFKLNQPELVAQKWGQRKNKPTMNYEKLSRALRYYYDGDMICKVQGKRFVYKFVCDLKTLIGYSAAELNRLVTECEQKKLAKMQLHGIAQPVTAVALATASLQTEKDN
# Method in brief: as §1
# ERG = molecular target: T4, ERG (Homo sapiens, UniProt P11308 1-479); details: protein: recombinant; tags: N-terminal GST; dsDNA, one strand shown
# T4 sequence: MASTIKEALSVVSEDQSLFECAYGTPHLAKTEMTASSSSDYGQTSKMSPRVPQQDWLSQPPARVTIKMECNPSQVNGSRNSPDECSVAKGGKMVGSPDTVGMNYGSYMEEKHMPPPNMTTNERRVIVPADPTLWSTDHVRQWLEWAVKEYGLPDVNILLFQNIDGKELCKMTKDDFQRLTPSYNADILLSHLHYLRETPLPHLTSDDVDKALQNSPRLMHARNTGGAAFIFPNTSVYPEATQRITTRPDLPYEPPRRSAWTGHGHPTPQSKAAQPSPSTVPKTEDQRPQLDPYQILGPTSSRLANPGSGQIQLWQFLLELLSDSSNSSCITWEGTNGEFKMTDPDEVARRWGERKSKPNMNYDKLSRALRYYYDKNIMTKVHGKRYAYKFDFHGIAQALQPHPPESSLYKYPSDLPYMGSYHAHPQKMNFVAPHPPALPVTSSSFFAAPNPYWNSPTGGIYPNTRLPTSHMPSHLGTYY
# Method in brief: as §1
# ELF1 = ELF1 (Homo sapiens, UniProt P32519 1-619); details: protein: recombinant; tags: N-terminal GST; dsDNA, one strand shown
# Sequence of ELF1 (P32519 whole entry): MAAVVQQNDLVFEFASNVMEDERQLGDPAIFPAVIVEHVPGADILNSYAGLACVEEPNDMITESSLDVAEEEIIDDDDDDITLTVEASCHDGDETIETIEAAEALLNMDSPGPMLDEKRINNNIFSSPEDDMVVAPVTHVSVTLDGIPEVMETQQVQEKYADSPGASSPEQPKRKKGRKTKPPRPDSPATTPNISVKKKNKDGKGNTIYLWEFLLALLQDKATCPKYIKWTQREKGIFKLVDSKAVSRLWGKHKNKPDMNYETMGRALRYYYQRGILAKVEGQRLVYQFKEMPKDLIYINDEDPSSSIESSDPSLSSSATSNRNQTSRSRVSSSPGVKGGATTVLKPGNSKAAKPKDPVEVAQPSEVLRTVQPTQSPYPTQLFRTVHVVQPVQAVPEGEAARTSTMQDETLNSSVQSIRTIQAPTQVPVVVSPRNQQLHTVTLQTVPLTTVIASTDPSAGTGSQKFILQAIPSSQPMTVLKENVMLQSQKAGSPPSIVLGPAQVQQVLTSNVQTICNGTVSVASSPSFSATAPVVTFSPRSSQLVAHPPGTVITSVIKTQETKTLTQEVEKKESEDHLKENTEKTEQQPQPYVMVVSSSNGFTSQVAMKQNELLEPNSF
# Method in brief: as §1
# EHF = molecular target: T5, EHF (Homo sapiens, UniProt Q9NZC4 1-300); details: protein: recombinant; tags: N-terminal GST; dsDNA, one strand shown
# T5 sequence: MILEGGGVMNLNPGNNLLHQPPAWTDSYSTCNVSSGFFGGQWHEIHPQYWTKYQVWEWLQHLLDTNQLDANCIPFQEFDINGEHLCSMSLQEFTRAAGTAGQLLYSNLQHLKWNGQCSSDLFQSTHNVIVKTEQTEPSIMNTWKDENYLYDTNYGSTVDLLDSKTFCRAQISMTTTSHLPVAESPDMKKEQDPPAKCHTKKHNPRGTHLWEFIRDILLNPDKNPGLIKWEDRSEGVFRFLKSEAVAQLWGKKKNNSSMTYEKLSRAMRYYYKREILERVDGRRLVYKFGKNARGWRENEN
# Method in brief: as §1
# SPI1 = SPI1 (Homo sapiens, UniProt P17947 1-270); details: protein: recombinant; tags: N-terminal GST; dsDNA, one strand shown
# Method in brief: as §1
# SPIB = SPIB (Homo sapiens, UniProt Q01892 1-262); details: protein: recombinant; tags: N-terminal GST; dsDNA, one strand shown
# Sequence of SPIB (Q01892 whole entry): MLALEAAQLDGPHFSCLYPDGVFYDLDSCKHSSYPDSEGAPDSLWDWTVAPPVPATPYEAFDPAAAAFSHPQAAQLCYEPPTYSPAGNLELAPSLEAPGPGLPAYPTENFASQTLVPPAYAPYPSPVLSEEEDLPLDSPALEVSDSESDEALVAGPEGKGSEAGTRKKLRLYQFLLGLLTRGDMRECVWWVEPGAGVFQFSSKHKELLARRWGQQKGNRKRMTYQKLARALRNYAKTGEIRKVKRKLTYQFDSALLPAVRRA
# Method in brief: as §1
# ELK3 = molecular target: T6, ELK3 (Homo sapiens, UniProt P41970 1-407); details: protein: recombinant; tags: N-terminal GST; dsDNA, one strand shown
# T6 sequence: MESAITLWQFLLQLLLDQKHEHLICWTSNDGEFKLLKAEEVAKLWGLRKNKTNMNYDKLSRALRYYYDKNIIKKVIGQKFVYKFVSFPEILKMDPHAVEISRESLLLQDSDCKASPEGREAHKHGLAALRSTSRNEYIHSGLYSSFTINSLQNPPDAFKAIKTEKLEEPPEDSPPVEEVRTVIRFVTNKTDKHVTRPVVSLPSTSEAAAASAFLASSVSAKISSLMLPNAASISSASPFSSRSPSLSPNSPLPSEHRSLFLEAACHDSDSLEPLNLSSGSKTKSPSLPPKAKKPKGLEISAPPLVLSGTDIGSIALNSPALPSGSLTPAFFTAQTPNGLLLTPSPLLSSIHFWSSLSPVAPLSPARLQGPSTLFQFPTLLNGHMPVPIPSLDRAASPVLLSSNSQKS
# Method in brief: as §1
# FEV = molecular target: T7, FEV (Homo sapiens, UniProt Q99581 1-238); details: protein: recombinant; tags: N-terminal GST; dsDNA, one strand shown
# T7 sequence: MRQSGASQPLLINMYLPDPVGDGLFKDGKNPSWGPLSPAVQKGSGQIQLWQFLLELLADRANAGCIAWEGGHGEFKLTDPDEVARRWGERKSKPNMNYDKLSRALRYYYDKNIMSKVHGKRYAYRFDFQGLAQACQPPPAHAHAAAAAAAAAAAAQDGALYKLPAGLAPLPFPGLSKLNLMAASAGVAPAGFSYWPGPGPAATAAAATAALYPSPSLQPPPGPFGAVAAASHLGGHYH
# Method in brief: as §1
# ETV5 = ETV5 (Homo sapiens, UniProt P41161 1-510); details: protein: recombinant; tags: N-terminal GST; dsDNA, one strand shown
# Sequence of ETV5 (P41161 whole entry): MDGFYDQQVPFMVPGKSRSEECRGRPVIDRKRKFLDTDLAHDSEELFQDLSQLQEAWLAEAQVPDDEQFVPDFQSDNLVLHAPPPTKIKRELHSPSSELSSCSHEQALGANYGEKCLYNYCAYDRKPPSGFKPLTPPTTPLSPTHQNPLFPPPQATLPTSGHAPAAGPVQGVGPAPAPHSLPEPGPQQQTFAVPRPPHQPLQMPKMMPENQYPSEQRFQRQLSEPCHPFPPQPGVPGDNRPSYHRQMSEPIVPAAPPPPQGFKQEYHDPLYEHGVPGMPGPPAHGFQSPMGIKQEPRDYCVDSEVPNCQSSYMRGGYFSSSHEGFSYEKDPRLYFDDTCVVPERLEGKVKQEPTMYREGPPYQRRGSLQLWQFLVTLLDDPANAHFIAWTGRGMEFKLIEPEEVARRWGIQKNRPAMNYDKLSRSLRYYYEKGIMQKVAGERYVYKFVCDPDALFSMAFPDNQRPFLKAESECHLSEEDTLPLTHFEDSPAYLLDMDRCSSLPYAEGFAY
# Method in brief: as §1
# HSF1 = HSF1 (Homo sapiens, UniProt Q00613 1-529); details: protein: recombinant; tags: N-terminal GST; chain copies: 3; dsDNA, one strand shown
# Sequence of HSF1 (Q00613 whole entry): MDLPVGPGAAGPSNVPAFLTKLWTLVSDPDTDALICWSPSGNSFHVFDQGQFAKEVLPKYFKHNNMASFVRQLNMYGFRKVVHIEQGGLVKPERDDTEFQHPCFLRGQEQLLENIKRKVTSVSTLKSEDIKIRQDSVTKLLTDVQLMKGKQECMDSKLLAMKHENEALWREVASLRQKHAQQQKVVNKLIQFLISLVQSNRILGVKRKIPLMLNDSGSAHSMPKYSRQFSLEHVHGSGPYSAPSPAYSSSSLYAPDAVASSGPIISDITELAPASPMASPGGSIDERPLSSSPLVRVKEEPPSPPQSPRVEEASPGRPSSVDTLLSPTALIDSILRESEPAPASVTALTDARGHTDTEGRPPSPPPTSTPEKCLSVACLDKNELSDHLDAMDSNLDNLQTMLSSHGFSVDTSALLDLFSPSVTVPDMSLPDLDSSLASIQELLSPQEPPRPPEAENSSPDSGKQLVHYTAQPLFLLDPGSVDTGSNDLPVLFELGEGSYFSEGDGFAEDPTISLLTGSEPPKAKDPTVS
# Method in brief: as §1
# SPIC = molecular target: T8, SPIC (Homo sapiens, UniProt Q8N5J4 1-248); details: protein: recombinant; tags: N-terminal GST; dsDNA, one strand shown
# T8 sequence: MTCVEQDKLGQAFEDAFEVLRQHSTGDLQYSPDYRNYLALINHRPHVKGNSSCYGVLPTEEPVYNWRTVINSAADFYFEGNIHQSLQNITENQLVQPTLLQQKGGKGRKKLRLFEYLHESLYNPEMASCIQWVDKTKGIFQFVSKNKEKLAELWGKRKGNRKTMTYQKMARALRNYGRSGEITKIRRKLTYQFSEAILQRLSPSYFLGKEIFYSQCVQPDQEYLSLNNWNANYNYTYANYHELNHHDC
# Method in brief: as §1
# ELF4 = ELF4 (Homo sapiens, UniProt Q99607 1-663); details: protein: recombinant; tags: N-terminal GST; dsDNA, one strand shown
# Sequence of ELF4 (Q99607 whole entry): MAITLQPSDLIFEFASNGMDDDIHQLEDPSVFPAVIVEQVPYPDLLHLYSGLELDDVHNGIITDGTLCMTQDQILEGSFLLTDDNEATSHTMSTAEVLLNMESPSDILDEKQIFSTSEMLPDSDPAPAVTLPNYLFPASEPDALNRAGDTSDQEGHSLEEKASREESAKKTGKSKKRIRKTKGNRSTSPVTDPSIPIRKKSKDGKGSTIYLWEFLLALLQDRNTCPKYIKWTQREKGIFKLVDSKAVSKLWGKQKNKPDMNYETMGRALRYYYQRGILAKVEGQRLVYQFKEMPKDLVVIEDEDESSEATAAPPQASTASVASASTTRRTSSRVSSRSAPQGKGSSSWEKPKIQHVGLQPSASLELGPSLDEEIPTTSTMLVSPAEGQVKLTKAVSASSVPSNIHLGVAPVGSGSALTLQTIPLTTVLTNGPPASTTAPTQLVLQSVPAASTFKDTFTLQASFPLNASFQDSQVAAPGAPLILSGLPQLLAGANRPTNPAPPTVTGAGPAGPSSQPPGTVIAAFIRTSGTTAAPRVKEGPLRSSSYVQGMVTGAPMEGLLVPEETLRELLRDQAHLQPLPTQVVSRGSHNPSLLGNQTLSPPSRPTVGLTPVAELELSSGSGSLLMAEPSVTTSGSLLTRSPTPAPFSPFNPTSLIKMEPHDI
# Method in brief: as §1
# ELK4 = molecular target: T9, ELK4 (Homo sapiens, UniProt P28324-2 1-405); details: protein: recombinant; tags: N-terminal GST; dsDNA, one strand shown
# T9 sequence: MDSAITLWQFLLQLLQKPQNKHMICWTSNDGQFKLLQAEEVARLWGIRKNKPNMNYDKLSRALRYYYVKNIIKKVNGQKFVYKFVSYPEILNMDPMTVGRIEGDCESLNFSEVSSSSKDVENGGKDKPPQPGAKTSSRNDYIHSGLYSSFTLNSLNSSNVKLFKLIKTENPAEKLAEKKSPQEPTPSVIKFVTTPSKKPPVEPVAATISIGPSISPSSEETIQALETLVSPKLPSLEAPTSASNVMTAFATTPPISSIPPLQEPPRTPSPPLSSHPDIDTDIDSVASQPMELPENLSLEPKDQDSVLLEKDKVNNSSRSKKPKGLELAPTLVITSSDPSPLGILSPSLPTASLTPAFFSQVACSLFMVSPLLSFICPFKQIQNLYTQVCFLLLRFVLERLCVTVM
# Method in brief: as §1
# ETV2 = molecular target: T10, ETV2 (Homo sapiens, UniProt O00321 1-342); details: protein: recombinant; tags: N-terminal GST; dsDNA, one strand shown
# T10 sequence: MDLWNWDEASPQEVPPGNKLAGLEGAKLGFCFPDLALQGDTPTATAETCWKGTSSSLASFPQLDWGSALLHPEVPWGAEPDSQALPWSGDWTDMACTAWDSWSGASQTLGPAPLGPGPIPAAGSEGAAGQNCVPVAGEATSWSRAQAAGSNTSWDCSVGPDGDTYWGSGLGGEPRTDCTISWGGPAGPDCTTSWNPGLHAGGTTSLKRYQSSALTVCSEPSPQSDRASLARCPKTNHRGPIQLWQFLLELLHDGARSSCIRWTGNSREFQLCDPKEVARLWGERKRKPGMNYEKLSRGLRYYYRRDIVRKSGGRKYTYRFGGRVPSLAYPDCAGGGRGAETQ
# Method in brief: as §1
# ELF3 = molecular target: T11, ELF3 (Homo sapiens, UniProt P78545 1-371); details: protein: recombinant; tags: N-terminal GST; dsDNA, one strand shown
# T11 sequence: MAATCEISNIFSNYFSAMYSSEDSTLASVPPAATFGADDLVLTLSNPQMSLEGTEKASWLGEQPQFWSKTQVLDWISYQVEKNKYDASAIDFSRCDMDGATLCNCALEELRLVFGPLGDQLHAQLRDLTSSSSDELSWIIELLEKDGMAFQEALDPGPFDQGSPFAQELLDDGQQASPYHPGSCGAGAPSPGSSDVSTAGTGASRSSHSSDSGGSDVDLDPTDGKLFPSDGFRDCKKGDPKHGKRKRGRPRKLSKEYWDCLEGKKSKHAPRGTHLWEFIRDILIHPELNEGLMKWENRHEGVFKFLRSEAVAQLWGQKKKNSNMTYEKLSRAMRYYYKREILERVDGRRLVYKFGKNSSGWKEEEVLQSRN
# Method in brief: as §1
# CRX = CRX (Homo sapiens, UniProt O43186 1-299); details: protein: recombinant; tags: N-terminal GST; dsDNA, one strand shown
# Sequence of CRX (O43186 whole entry): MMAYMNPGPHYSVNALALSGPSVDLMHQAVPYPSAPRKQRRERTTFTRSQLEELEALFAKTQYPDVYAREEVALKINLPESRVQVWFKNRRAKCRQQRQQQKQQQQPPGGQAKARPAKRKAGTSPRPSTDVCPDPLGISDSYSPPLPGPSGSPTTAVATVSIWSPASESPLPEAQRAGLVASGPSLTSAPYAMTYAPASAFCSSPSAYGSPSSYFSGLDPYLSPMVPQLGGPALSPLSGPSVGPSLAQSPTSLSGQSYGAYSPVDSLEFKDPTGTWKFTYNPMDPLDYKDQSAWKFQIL
# Method in brief: as §1
# ETV1 = ETV1 (Homo sapiens, UniProt P50549 1-477); details: protein: recombinant; tags: N-terminal GST; dsDNA, one strand shown
# Sequence of ETV1 (P50549 whole entry): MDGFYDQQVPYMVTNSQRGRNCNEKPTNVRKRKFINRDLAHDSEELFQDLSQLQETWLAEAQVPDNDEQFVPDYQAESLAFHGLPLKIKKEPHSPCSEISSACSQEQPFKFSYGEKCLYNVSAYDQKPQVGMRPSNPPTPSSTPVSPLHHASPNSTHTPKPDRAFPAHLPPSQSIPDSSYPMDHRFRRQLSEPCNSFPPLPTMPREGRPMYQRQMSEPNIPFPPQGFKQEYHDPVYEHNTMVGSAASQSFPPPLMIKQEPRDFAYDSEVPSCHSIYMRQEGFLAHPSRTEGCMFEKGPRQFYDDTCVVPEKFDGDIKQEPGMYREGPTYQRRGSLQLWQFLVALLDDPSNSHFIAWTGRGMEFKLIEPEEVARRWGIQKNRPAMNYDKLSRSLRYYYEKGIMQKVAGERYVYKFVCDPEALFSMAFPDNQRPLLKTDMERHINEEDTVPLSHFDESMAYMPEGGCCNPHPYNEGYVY
# Method in brief: as §1
sequence,measurement,setting,value
TTTCAG,binding signal,FLI1,"1.36 fold enrichment (6-mer frequency, TF over GST control)"
same,binding signal,ELK1,"1.19 fold enrichment (6-mer frequency, TF over GST control)"
same,binding signal,GABPA,"1.34 fold enrichment (6-mer frequency, TF over GST control)"
same,binding signal,ERG,"1.3 fold enrichment (6-mer frequency, TF over GST control)"
same,binding signal,ELF1,"1.31 fold enrichment (6-mer frequency, TF over GST control)"
same,binding signal,EHF,"1.34 fold enrichment (6-mer frequency, TF over GST control)"
same,binding signal,SPI1,"1.35 fold enrichment (6-mer frequency, TF over GST control)"
same,binding signal,SPIB,"1.24 fold enrichment (6-mer frequency, TF over GST control)"
same,binding signal,ELK3,"1.23 fold enrichment (6-mer frequency, TF over GST control)"
same,binding signal,FEV,"1.3 fold enrichment (6-mer frequency, TF over GST control)"
same,binding signal,ETV5,"1.28 fold enrichment (6-mer frequency, TF over GST control)"
same,binding signal,HSF1,"1.3 fold enrichment (6-mer frequency, TF over GST control)"
same,binding signal,SPIC,"1.14 fold enrichment (6-mer frequency, TF over GST control)"
same,binding signal,ELF4,"1.33 fold enrichment (6-mer frequency, TF over GST control)"
same,binding signal,ELK4,"1.38 fold enrichment (6-mer frequency, TF over GST control)"
same,binding signal,ETV2,"1.43 fold enrichment (6-mer frequency, TF over GST control)"
same,binding signal,ELF3,"1.24 fold enrichment (6-mer frequency, TF over GST control)"
same,binding signal,CRX,"1.31 fold enrichment (6-mer frequency, TF over GST control)"
same,binding signal,ETV1,"1.39 fold enrichment (6-mer frequency, TF over GST control)"
